We go through 49 compounds from PubChem BioAssay AID485294 (National Center for Advancing Translational Sciences (NCATS), 2010).

Screen size: about 370,000 compounds; about 150 (0.041%) were called active. A call without a number means that no potency is given here. Not shown: some 14% with an inconclusive outcome. The call rests on the fitted dose curve; in most records, active means well fitted inhibition curve with a large enough effect; inconclusive means small, poorly fitted or top-dose-only effect; inactive means flat fitted curve, though single readings scatter. The full list was thinned out, with actives kept by preference.
Potency means the concentration at half of the fitted maximal effect.

Sequence of Beta-lactamase (Escherichia coli (strain K12)) (P00811 whole entry, looked up): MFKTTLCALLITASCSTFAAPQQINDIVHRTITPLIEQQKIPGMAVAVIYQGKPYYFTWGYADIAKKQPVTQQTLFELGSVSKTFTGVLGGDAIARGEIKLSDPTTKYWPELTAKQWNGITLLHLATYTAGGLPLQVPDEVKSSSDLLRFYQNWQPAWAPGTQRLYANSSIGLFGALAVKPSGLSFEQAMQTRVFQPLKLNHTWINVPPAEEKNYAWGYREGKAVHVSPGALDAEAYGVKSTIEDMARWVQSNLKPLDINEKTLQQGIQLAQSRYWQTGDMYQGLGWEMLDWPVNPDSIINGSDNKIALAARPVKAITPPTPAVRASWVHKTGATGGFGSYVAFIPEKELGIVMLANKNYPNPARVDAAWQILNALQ

The target of the assay is Beta-lactamase (Escherichia coli (strain K12)) (UniProt P00811). Nature of the assay: qHTS Inhibitors of AmpC Beta-Lactamase (assay with detergent). Further: nearly all actives have a fitted effect of over 25% in size. As to conditions: AmpC hydrolysis of nitrocefin, absorbance 480 nm, 0.01% Triton; series mostly up to 114 µM. The protocol:
NIH Molecular Libraries Probe Production Network [MLPCN] NIH Chemical Genomics Center [NCGC] Assay Provider: Professor Brian Shoichet, UCSF Assay Overview: This aggregation profiling approach exploits the sensitivity of aggregate formation to detergent. Inhibition of b-lactamase is measured in the presence and absence of 0.01% Triton X-100. This particular assay had the prescence of 0.01% Triton X-100. See Pubchem assay "Promiscuous and Specific Inhibitors of AmpC Beta-Lactamase (assay without detergent)" for related screen. Compounds that inhibit only in the absence of detergent are considered likely promiscuous aggregators. A screen of 1,030 compounds was performed in Brian Shoichet's lab in 96-well format. AmpC activity was measured by following the absorbance at 480 nm. Nitrocefin is a chromogenic substrate: while nitrocefin is yellow (lmax 390 nm), the product of its hydrolysis is red (lmax 486 nm, 17,000 M-1). AmpC beta lactamase was provided by Shoichet Lab, UCSF.
Buffer: 20 mM phosphate buffer, pH 7.0 Triton X-100: No Detergent screen: 0.0001%, Detergent screen: 0.01%. Reagents/Controls: Buffer in columns 3 and 4 as negative control (no enzyme). 5.3 nM AmpC in columns 1, 2, 5-48. Titration of UCSF compound 9 control (from 10 mM, then 1:2) pin-transferred to column 2. Column 1 is neutral (100% activity). Assay Steps: Six uL of reagents were dispensed to 1536-well Greiner black clear bottom plates. Compounds and controls (23 nL) were transferred via Kalypsys PinTool. The plates were incubated for 15 min at room temperature, and then 2 uL of 800 uM solution of nitrocefin was added to start the reaction. The plates were immediately transferred to and read every 20 seconds for 4 min on ViewLux (Perkin-Elmer) High-throughput CCD imager using 480 nm absorbance protocol. During dispense, reagent bottles were kept submerged into 4 deg C water bath. Keywords: NIH Roadmap, MLSCN, MLI, MLSMR, qHTS, NCGC, AmpC Beta-Lactamase, Aggregation
In general terms: Quantitative high-throughput screening tests each substance at several concentrations.
As for `CCOC(=O)c1ccc(N2C(=O)c3n[nH]c(C)c3C2c2ccc(O)c(OC)c2)cc1` (centres undefined), the Potency entry is “inactive”.

As to `O=C1OC(NC(=O)c2ccccc2)C(N2CCOCC2)=C1Cl` (centres undefined), the Potency entry is “inactive”.

As for `O=C(CSc1nnc(-c2ccccc2F)o1)Nc1cccc(C(F)(F)F)c1`, the Potency entry was “inactive”.

With `O=C(COc1ccccc1)NCc1ccc2c(c1)CCN2C(=O)c1ccc(F)cc1`, the Potency entry was “inactive”.

With `CC(C)(C)c1ccc(S(=O)(=O)N2CCN(C(=O)c3cc(-c4ccc(Br)cc4)n[nH]3)CC2)cc1`, the Potency result is “inactive”.

With `CCCN(CCC)CCNC(=O)c1ccc2c(c1)NC(=O)C(CS(=O)(=O)Cc1cccc(Br)c1)N2` (centres undefined), the Potency result is “inactive”.

In the case of `O=C1OC(OC(=O)c2ccccc2Br)C(N2CCOCC2)=C1Cl` (centres undefined), the Potency was 10 µM (active).

`CSc1ccc(CCNC(=O)c2cc(C)nc3c2c(C)nn3-c2cccc(F)c2)cc1`: the Potency entry is “inactive”.

As to `CCOc1ccc(-c2cc3nc(C4CCN(C(=O)OC(C)(C)C)CC4)c(C(=O)Nc4ccc(C(=O)OC)cc4)cn3n2)cc1`, the Potency result was “inactive”.

Take `CCOc1cc(CNC(=O)c2sc3ncnc(N(C)C4CCCCC4)c3c2C)ccc1OC`: the Potency result was “inactive”.

On to `COc1ccc2c(c1)c(=O)c(C(=O)c1ccccc1)cn2CC(=O)Nc1ccc2c(c1)OCCO2`, for which the Potency result is “inactive”.

In the case of `CCc1cccc(C)c1Nc1c(-c2ccc(N(C)C)cc2)nc2ncccn12`, the Potency entry was “inactive”.

`O=P(O)(CN1CCCCC1)CN1CCCCC1`: the Potency entry is “inactive”.

For `O=C(COc1ccccc1)OCc1cc(=O)n2nc(-c3cccs3)sc2n1`, the Potency result was “inactive”.

As for `CNc1ccc(-c2nc(-c3ccco3)no2)cc1[N+](=O)[O-]`, the Potency result is “inactive”.

For the compound `CCn1cc(C(=O)N2CCN(c3cc(C)ccc3C)CC2)c(=O)c2cc(S(=O)(=O)N(C)C3CCCCC3)ccc21`, the Potency result was “inactive”.

Regarding `Cc1ccc(S(=O)(=O)N2CCc3cc(C(=O)Nc4ccc(Cl)cc4C)ccc32)cc1`, the Potency result was “inactive”.

As for `COc1ccc(/C=C/c2nc(C#N)c(NCc3ccc(F)cc3)o2)cc1OC`, the Potency entry was “inactive”.

For `CCC(=O)Nc1ccc2nc(SCC(=O)N3CCc4ccccc43)sc2c1`, the Potency entry is “inactive”.

In the case of `COc1ccc2c(c1)c(=O)c(S(=O)(=O)c1ccc(F)cc1)cn2CC(=O)Nc1ccc(C)cc1C`, the Potency result is “inactive”.

With `CCn1c2ccccc2c2nnc(N3CCN(c4cc(C)ccc4C)CC3)nc21`, the Potency entry was “inactive”.

With `CCOC(=O)c1scc(-c2ccc(C)cc2)c1S(=O)(=O)Nc1cc(C)ccc1C`, the Potency result is “inactive”.

Consider `O=C(O)c1ccc(CSc2nc3cccnc3n2Cc2cccc(F)c2)cc1`, for which the Potency entry was “inactive”.

Consider `CCc1cc2c(cc3c(=O)n(CC(=O)NCCc4ccc(OC)c(OC)c4)ncn32)s1`, for which the Potency entry is “inactive”.

For the compound `CCOc1ccc(NC(=O)c2c(NC(=O)Cc3ccccc3)sc3c2CCCCC3)cc1`, the Potency result is “inactive”.

As to `CCC(CC)c1nn2cc(-c3ccccc3)nc2s1`, the Potency entry was “inactive”.

Consider `CCN(C(=O)c1sc2cc(OC)ccc2c1Cl)c1ccccc1`, for which the Potency entry is “inactive”.

On to `CN1C(=O)/C(=N/OC(=O)c2ccccc2Br)c2ccccc21`, for which the Potency is 35.5 µM (active).

With `CCOC(=O)c1c(S(=O)(=O)N2CCC(C(=O)NCc3ccccc3OC)CC2)c(C)n(C)c1C`, the Potency result is “inactive”.

On to `O=C(Cn1c(-c2cccs2)cc2ccccc21)NCCc1ccc(Cl)cc1`, for which the Potency entry is “inactive”.

Regarding `CC1CCCN(S(=O)(=O)c2ccc3[nH]c(=O)cc(C(=O)NCCc4ccc(Cl)cc4)c3c2)C1` (centres undefined), the Potency result is “inactive”.

Take `Cc1ccc(Nc2c(-c3ccc(N(C)C)cc3)nc3nc[nH]n23)cc1`: the Potency entry was “inactive”.

Consider `CCOC(=O)c1nnn(CC(=O)NC(=O)Nc2ccccc2F)c1C(=O)OCC`, for which the Potency entry is “inactive”.

In the case of `CCOc1ccc(CNC(=O)CCc2c(C)nn(-c3ccc(N4CCCCC4)nn3)c2C)cc1`, the Potency entry was “inactive”.

Take `O=C(Cn1c(=O)n(-c2ccc(F)cc2)c(=O)c2sccc21)Nc1cccc(C(F)(F)F)c1`: the Potency result is “inactive”.

Take `COc1ccc(-c2nc3sc(CCNS(=O)(=O)c4ccc(F)c(C)c4)c(C)n3n2)cc1`: the Potency entry was “inactive”.

With `CCc1ccccc1NC(=O)CSc1nnc([C@@H](NC(=O)OC(C)(C)C)C(C)C)o1`, the Potency result was “inactive”.

For `COc1ccc(Cl)cc1-n1c(CCC(=O)O)ccc1-c1ccc(C)cc1`, the Potency entry is “inactive”.

Take `CCS(=O)(=O)N1CCc2cc(C(=O)NCc3ccc(OC)cc3)ccc21`: the Potency result was “inactive”.

As for `Cc1ccccc1C(=O)OC1OC(=O)C(Cl)=C1Nc1ccccc1` (centres undefined), the Potency is 14.1 µM (active).

On to `CCOC(=O)c1c(CNCc2ccccc2F)c2sc(C)cc2n1C`, for which the Potency result is “inactive”.

With `CC(C)c1cc(CN2CCOCC2)cc(C(C)C)c1O`, the Potency result was “inactive”.

For `Cc1ccc(C)c(N2CCN(CCCNC(=O)Nc3ccc(Cl)cc3)CC2)c1`, the Potency result is “inactive”.

For `O=C(Nc1ccc(O)c(-c2nc3ccccc3o2)c1)c1ccc(-c2cccc(Cl)c2)o1`, the Potency entry was “inactive”.

In the case of `Cc1c(NC(=O)Nc2ccc(F)c(Cl)c2)c(=O)n(-c2ccccc2)n1C`, the Potency result is “inactive”.

With `N#Cc1cccc(CN2CCC(=O)N(CCO)CC2)c1`, the Potency result is “inactive”.

For the compound `Cc1ccc(Cl)cc1NC(=O)CSc1nc2ccccc2nc1Cc1ccccc1`, the Potency result is “inactive”.

`CC(C)c1ccc(C2CC(=O)N3CN(C4CCCCC4)CSC3=C2C#N)cc1` (centres undefined): the Potency entry was “inactive”.

Take `COc1ccc(N2CCN(C(=O)C3CCCN(C(=O)c4cc5sccc5n4C)C3)CC2)cc1` (centres undefined): the Potency result was “inactive”.
